For 33 molecules, activity, negative = inhibition and Potency results are on record in PubChem BioAssay (NCATS).

Assay [1] is described as follows: qHTS profiling for inhibitors of Plasmodium falciparum proliferation (AID 504749). Also: nearly all actives have a fitted effect of over 60% in size.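 As to activity, negative = inhibition: 0% = DMSO vehicle and full inhibition = artemisinin control.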 The following applies: P. falciparum in erythrocytes, SYBR Green DNA, 72 h. The procedure, abridged: (§1)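 In a 72 h erythrocytic culture (37 C, humidified, 5% CO2) at 2.5% hematocrit and 0.3% starting parasitemia, compounds were tested; SYBR Green I in detergent lysis buffer stained parasite DNA overnight.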

Assay [2] concerns 3D7. The assay is described as above. To be noted: P. falciparum in erythrocytes, SYBR Green DNA, 72 h; series mostly up to 28.7 µM. The procedure, abridged:
as §1

Assay [3] deals with 7G8. The description is as above. The following applies: P. falciparum in erythrocytes, SYBR Green DNA, 72 h; series mostly up to 28.7 µM. In outline: as §1
Assay [4] relates to AA1029. Described as above. To be noted: P. falciparum in erythrocytes, SYBR Green DNA, 72 h; series mostly up to 28.7 µM. In outline:
as §1

Assay [5] deals with AS120. The assay is described as above. To be noted: P. falciparum in erythrocytes, SYBR Green DNA, 72 h; series mostly up to 28.7 µM. The procedure, abridged:
as §1

The test system of assay [6] is ATS189. The assay is described as above. The following applies: P. falciparum in erythrocytes, SYBR Green DNA, 72 h; series mostly up to 28.7 µM. The procedure, abridged: as §1
Setting [7] is: at 28.7 µM (top of the series), parasite line A.
[8] abbreviates: at 28.7 µM (top of the series), parasite line B.
[9] abbreviates: at 12.8 µM (top of the series), parasite line A.
Setting [10] is: at 12.8 µM (top of the series), parasite line B.

Results filed as inconclusive are left out. Unmarked numbers belong to inactive results. Calls of active or inactive are those of the source. Calls follow the shape of the dose curve; as a rule, active = well fitted inhibition curve with a large enough effect; inconclusive = small, poorly fitted or top-dose-only effect; inactive = flat fitted curve, though single readings scatter.
Potency is read from the fitted curve at half-maximal effect.

In the case of `Cc1ccc(S(=O)(=O)NC(=O)NC2CCCCC2)cc1`, the values for the activity, negative = inhibition in assay [1] (setting [7]) and in assay [1] (setting [8]) were -9.84% and 5.26%, respectively. The Potency entry in assay [2], in assay [3], in assay [4], in assay [5] and in assay [6] was “inactive” in each case.

Consider `C=CCSCC1Nc2cc(Cl)c(S(N)(=O)=O)cc2S(=O)(=O)N1` (stereo not drawn), for which the activity, negative = inhibition in assay [1] (setting [7]) was 8.77%; in assay [1] (setting [8]), 13.6%. Moreover, the Potency entry in assay [2], in assay [3], in assay [4], in assay [5] and in assay [6] was “inactive” each time.

As to `COc1cc(O)cc(O)c1`, the activity, negative = inhibition was 4.63% in assay [1] (setting [7]) and -8.81% in assay [1] (setting [8]). The Potency result in assay [2], in assay [3], in assay [4], in assay [5] and in assay [6] was “inactive” each time.

Regarding `N[C@@H](Cc1ccc(O)cc1)C(=O)O`, the activity, negative = inhibition in assay [1] (setting [7]) was 13.6%; in assay [1] (setting [8]) it was 10.5%. The Potency result in assay [2], in assay [3], in assay [4], in assay [5] and in assay [6] was “inactive” throughout.

`CC(N)CCCC(C)(C)O` (stereo not drawn): the values for the activity, negative = inhibition in assay [1] (setting [7]) and in assay [1] (setting [8]) were 12.5% and -7.47%, respectively. For the same molecule, the Potency entry in assay [2], in assay [3], in assay [4], in assay [5] and in assay [6] was “inactive” in each case.

`CCN(CC)S(=O)(=O)c1ccc(C(=O)O)cc1`: the activity, negative = inhibition in assay [1] (setting [7]) was 7.39%; in assay [1] (setting [8]) it was 20.6%. The Potency result in assay [2], in assay [3], in assay [4], in assay [5] and in assay [6] was “inactive” in each case.

For `CCCCCC(N)=O`, the activity, negative = inhibition is 6.64% in assay [1] (setting [7]) and 8.74% in assay [1] (setting [8]). Further, the Potency result in assay [2], in assay [3], in assay [4], in assay [5] and in assay [6] was “inactive” in each case.

As for `CC(O)CCCCn1c(=O)c2c(ncn2C)n(C)c1=O` (stereo not drawn), the values for the activity, negative = inhibition in assay [1] (setting [7]) and in assay [1] (setting [8]) were 9.1% and 4.96%, respectively. For the same molecule, the Potency entry in assay [2], in assay [3], in assay [4], in assay [5] and in assay [6] was “inactive” each time.

In the case of `CC(=O)Nc1cccc(O)c1`, the activity, negative = inhibition in assay [1] (setting [7]) is 7.02%; in assay [1] (setting [8]) it was 9.95%. Further, the Potency entry in assay [2], in assay [3], in assay [4], in assay [5] and in assay [6] was “inactive” each time.

As for `Cc1cccc(C(=O)O)c1O`, the activity, negative = inhibition is 14.5% in assay [1] (setting [7]) and 2.46% in assay [1] (setting [8]). Further, the Potency entry in assay [2], in assay [3], in assay [4], in assay [5] and in assay [6] was “inactive” throughout.

As for `Cc1cc(-n2nc3ccc(Cl)cc3n2)c(O)c(C(C)(C)C)c1`, the Potency entry in assay [2] and in assay [3] was “inactive” each time.

Regarding `NC(=O)NS(=O)(=O)c1ccc(N)cc1`, the activity, negative = inhibition in assay [1] (setting [7]) is -1.96%; in assay [1] (setting [8]), 15.9%. The Potency entry in assay [2], in assay [3], in assay [4], in assay [5] and in assay [6] was “inactive” throughout.

With `CNc1c2c(nn1C)CCCC2`, the figures for the activity, negative = inhibition in assay [1] (setting [7]) and in assay [1] (setting [8]) were 6.6% and 23%, respectively. In addition, the Potency result in assay [2], in assay [3], in assay [4], in assay [5] and in assay [6] was “inactive” in each case.

Regarding `Nc1c2c(nc3c1CCC3)CCCC2`, the Potency in assay [3] was 11.2 µM (active).

Consider `CC(=O)SC[C@@H](Cc1ccccc1)C(=O)NCC(=O)OCc1ccccc1`, for which the figures for the activity, negative = inhibition in assay [1] (setting [9]) and in assay [1] (setting [10]) were -4.01% and -5.82%, respectively. Moreover, the Potency entry in assay [2], in assay [4], in assay [5] and in assay [6] was “inactive” in each case.

On to `CC1CCc2cc(F)cc3c(=O)c(C(=O)O)cn1c23` (stereo not drawn), for which the activity, negative = inhibition in assay [1] (setting [7]) is -7.54%; in assay [1] (setting [8]), 6.45%. For the same molecule, the Potency result in assay [2], in assay [3], in assay [4], in assay [5] and in assay [6] was “inactive” in each case.

Consider `Nc1ncnc(Nc2ccccc2)n1`, for which the activity, negative = inhibition in assay [1] (setting [7]) is -28.4%. For the same molecule, the Potency result in assay [2], in assay [3], in assay [4], in assay [5] and in assay [6] was “inactive” each time.

Regarding `Cc1ncc(CO)c(CN)c1O`, the activity, negative = inhibition was 7.32% in assay [1] (setting [7]) and 18.3% in assay [1] (setting [8]). For the same molecule, the Potency result in assay [2], in assay [3], in assay [4], in assay [5] and in assay [6] was “inactive” each time.

`CN1CCN(C(=O)C2CCCCC2)CC1`: the activity, negative = inhibition in assay [1] (setting [7]) is 0.439%; in assay [1] (setting [8]) it was -13.4%. Further, the Potency entry in assay [2], in assay [3], in assay [4], in assay [5] and in assay [6] was “inactive” throughout.

As to `O=C(Cn1ccnc1[N+](=O)[O-])NCCO`, the activity, negative = inhibition in assay [1] (setting [7]) is 4.18%; in assay [1] (setting [8]), -2.11%. The Potency result in assay [2], in assay [3], in assay [4], in assay [5] and in assay [6] was “inactive” each time.

Turning to `O=C(CN1CCNCC1)NC1CCCCC1`, the results for the activity, negative = inhibition in assay [1] (setting [7]) and in assay [1] (setting [8]) were 3.68% and 4.23%, respectively. The Potency entry in assay [2], in assay [3], in assay [4], in assay [5] and in assay [6] was “inactive” each time.

Regarding `Nc1ccncc1N`, the values for the activity, negative = inhibition in assay [1] (setting [7]) and in assay [1] (setting [8]) were 9.9% and 5.99%, respectively. Besides, the Potency entry in assay [2], in assay [3], in assay [4], in assay [5] and in assay [6] was “inactive” in each case.

For the molecule `C[C@@H]1CCC[C@H](C)N1`, the activity, negative = inhibition is 13.8% in assay [1] (setting [9]) and -5.49% in assay [1] (setting [10]). Further, the Potency entry in assay [2], in assay [3], in assay [4], in assay [5] and in assay [6] was “inactive” in each case.

As for `C[N+](C)(C)CC[N+]1(C)Cc2c(Cl)c(Cl)c(Cl)c(Cl)c2C1`, the activity, negative = inhibition in assay [1] (setting [7]) was 5.09%; in assay [1] (setting [8]) it was 9.42%. Besides, the Potency result in assay [2], in assay [3], in assay [4], in assay [5] and in assay [6] was “inactive” each time.

On to `CCN(CC)CCOC(=O)C(c1ccccc1)c1ccccc1`, for which the activity, negative = inhibition in assay [1] (setting [7]) is -8.73%; in assay [1] (setting [8]) it was -12.1%. Besides, the Potency result in assay [2], in assay [4], in assay [5] and in assay [6] was “inactive” each time.

`O=C(O)Cc1cn(-c2ccccc2)nc1-c1ccc(Cl)cc1`: the activity, negative = inhibition was 11.4% in assay [1] (setting [7]) and 9.39% in assay [1] (setting [8]). Further, the Potency result in assay [2], in assay [3], in assay [4], in assay [5] and in assay [6] was “inactive” in each case.

Turning to `O=c1[nH]cnc2nc[nH]c12`, the results for the activity, negative = inhibition in assay [1] (setting [7]) and in assay [1] (setting [8]) were -7.68% and 15.5%, respectively. Besides, the Potency result in assay [2], in assay [3], in assay [4], in assay [5] and in assay [6] was “inactive” each time.

With `CC(=O)Nc1ccc(OCCOCCOc2ccc(NC(C)=O)cc2)cc1`, the activity, negative = inhibition is 6.75% in assay [1] (setting [7]) and 13% in assay [1] (setting [8]). The Potency entry in assay [2], in assay [3], in assay [4], in assay [5] and in assay [6] was “inactive” each time.

As for `CCCCCCCCCCCCCCCCN`, the activity, negative = inhibition in assay [1] (setting [7]) is 0.565%; in assay [1] (setting [8]) it was 3.84%. Further, the Potency result in assay [2], in assay [3], in assay [4], in assay [5] and in assay [6] was “inactive” each time.

On to `O=C1CC[C@@H](C(=O)O)N1`, for which the activity, negative = inhibition is 0.206% in assay [1] (setting [7]) and 18.2% in assay [1] (setting [8]). In addition, the Potency entry in assay [2], in assay [4], in assay [5] and in assay [6] was “inactive” in each case.

For `CCCCCC(C)N` (stereo not drawn), the activity, negative = inhibition in assay [1] (setting [8]) is -25.4%. The Potency in assay [3] was 10 µM (active).

As to `O=C1c2ccccc2C(=O)C1c1ccc(Br)cc1`, the Potency in assay [2] and in assay [3] was 11.2 µM (active) in each case. For the same molecule, the Potency entry in assay [5] and in assay [6] was “inactive” throughout.

On to `O=C(O)c1ccccc1OP(=O)(O)O`, for which the activity, negative = inhibition in assay [1] (setting [7]) was 4.92%; in assay [1] (setting [8]), 6.75%. The Potency result in assay [2], in assay [3], in assay [4], in assay [5] and in assay [6] was “inactive” each time.
